Data published in PubChem BioAssay (NCATS).
Several values for one entry are separate records, joined by “and”; a condition that tells them apart may be missing. Identical values can stand only once. Inconclusive results are not listed. Activity calls are given as the source filed them. Unless noted, calls come from the whole dose curve; as a rule, active = well fitted curve in the direction sought with a large enough effect; inconclusive = small, poorly fitted or top-dose-only effect, or another doubt; inactive = no such curve, though single readings can be large; an effect the other way counts as inactive or inconclusive.

Columns and labels:
[1] = system: JEG-3; assay: Primary qHTS to identify gynecologic anti-cancer compounds using libraries of approved drugs and bioactive compounds (AID 1345084); details: Gynecologic cancer cell panel viability, ATPlite luminescence, 48 h; series mostly up to 57.5 µM; note: nearly all actives have a fitted effect of over 55% in size; note: potency is the fitted concentration of half-maximal effect
Procedure, shortened: (§1)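 ATP-based viability (ATPlite), 1,000 cells/well, 16 h pre-incubation, 48 h compound at 37 C, 5% CO2, 15 min RT before read.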

[2] = system: Tov-21-G; assay: as above; details: Gynecologic cancer cell panel viability, ATPlite luminescence, 48 h; series mostly up to 57.5 µM
Procedure, shortened: as §1

[3] = Drug repurposing screens with cells derived from glioblastoma tumor samples (AID 1345199); details: GBM patient neurospheres viability, ATP luminescence, 48 h; note: nearly all actives have a fitted effect of over 40% in size; note: potency is the fitted concentration of half-maximal effect; for activity, negative = cell killing: % is set by controls: 0 for no effect and ±100 for the full control effect
Procedure, shortened: (§2)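 Primary testing used CD133+ neurospheres from four GBM patients, seven concentrations, 48 h exposure and ATP-based viability; confirmation added three slower-growing patient lines.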

[4] = system: OV90; assay: Primary qHTS to identify gynecologic anti-cancer compounds using libraries of approved drugs and bioactive compounds (AID 1345084); details: Gynecologic cancer cell panel viability, ATPlite luminescence, 48 h; series mostly up to 57.5 µM; note: nearly all actives have a fitted effect of over 55% in size; note: potency is the fitted concentration of half-maximal effect
Procedure, shortened: as §1

[5] = system: Tov112D; assay: as above; details: Gynecologic cancer cell panel viability, ATPlite luminescence, 48 h; series mostly up to 57.5 µM
Procedure, shortened: as §1

[6] = system: astro; assay: Drug repurposing screens with cells derived from glioblastoma tumor samples (AID 1345199); details: viability, ATP luminescence, 48 h; series mostly up to 45.9 µM; note: nearly all actives have a fitted effect of over 40% in size; note: potency is the fitted concentration of half-maximal effect; for activity, negative = cell killing: % is set by controls: 0 for no effect and ±100 for the full control effect
Procedure, shortened: as §2

[7] = system: PA-1; assay: Primary qHTS to identify gynecologic anti-cancer compounds using libraries of approved drugs and bioactive compounds (AID 1345084); details: Gynecologic cancer cell panel viability, ATPlite luminescence, 48 h; series mostly up to 57.5 µM; note: nearly all actives have a fitted effect of over 55% in size; note: potency is the fitted concentration of half-maximal effect
Procedure, shortened: as §1

[8] = system: SKOV3; assay: as above; details: Gynecologic cancer cell panel viability, ATPlite luminescence, 48 h; series mostly up to 57.5 µM
Procedure, shortened: as §1

[9] = qHTS assay to identify inhibitors of the type 1 interferon - major histocompatibility complex class I in skeletal muscle: Counter screen cell viability and HiBit confirmation (AID 1347412); details: iHSKM muscle cells + IFN-b, HiBiT or CellTiter-Glo, 24 h; note: potency is the fitted concentration of half-maximal effect; nearly all actives have a fitted effect of over 60% in size
Procedure, shortened: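 Luminescence read-out: Nano-Glo HiBiT lytic signal from C-terminally HiBiT-tagged HLA-B in CRISPR-edited human myoblasts, plus CellTiter Glo ATP as viability counter screen. IFN-beta 4.0 ng/ml; 24 hrs treatment at 37 C, 5% CO2.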

[10] = biological target: Nuclear receptor subfamily 1 group I member 2 (Rattus norvegicus) (UniProt Q9R1A7); assay: qHTS assay for small molecule activators of the rat pregnane X receptor (rPXR) signaling pathway (AID 651751; call rule not given here; note: 0% is about no effect); details: rPXR reporter cells, luciferase (One-Glo), 24 h
[11] = at 46.1 µM (top of the series), tumour line C
[12] = at 45.9 µM (top of the series), tumour line B
[13] = at 20 µM (top of the series), tumour line C
[14] = at 45.9 µM (top of the series), tumour line D

Chain of Nuclear receptor subfamily 1 group I member 2 (Rattus norvegicus) (Q9R1A7 whole entry, looked up): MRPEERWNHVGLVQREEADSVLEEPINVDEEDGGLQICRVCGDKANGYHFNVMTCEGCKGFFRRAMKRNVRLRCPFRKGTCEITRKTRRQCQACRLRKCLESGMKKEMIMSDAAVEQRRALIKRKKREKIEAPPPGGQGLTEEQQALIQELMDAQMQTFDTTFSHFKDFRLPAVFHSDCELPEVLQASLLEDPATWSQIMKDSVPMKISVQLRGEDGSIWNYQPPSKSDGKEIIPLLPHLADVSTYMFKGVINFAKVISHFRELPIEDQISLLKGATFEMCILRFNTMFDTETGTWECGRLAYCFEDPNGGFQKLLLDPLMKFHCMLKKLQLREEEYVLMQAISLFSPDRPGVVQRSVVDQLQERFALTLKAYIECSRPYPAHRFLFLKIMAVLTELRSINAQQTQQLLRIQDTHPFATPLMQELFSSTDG

COC(=O)C1=C(C)NC(C)=C(C(=O)OCCN(C)Cc2ccccc2)C1c1cccc([N+](=O)[O-])c1 (centres undefined)
inactive: Potency [1] | Potency [2] | activity, negative = cell killing [3, 11] 14.5%
active: Potency ([3]; tumour line A) 8.91 µM | Potency ([3]; tumour line D) 14.1 µM

CN(C(=O)CCCOc1ccc2[nH]c(=O)ccc2c1)C1CCCCC1
inactive: Potency [1] | Potency [4] | Potency [2] | Potency [5] | activity, negative = cell killing [3, 12] -16.8% | Potency [6]
active: Potency ([3]; tumour line A) 11.2 µM

NC(N)=NC(=O)Cc1c(Cl)cccc1Cl
inactive: Potency [1] | Potency [7] | Potency [8] | Potency [2] | Potency [5] | activity, negative = cell killing [3, 11] -19.8%
active: Potency ([3]; tumour line A) 5.62 µM

CN(C)CCCN1c2ccccc2Sc2ccccc21
inactive: Potency [1] | Potency [7] | Potency [8] | Potency [2] | Potency [5] | activity, negative = cell killing [3, 13] -19.7%
active: Potency ([3]; tumour line A) 12.6 µM | Potency ([3]; tumour line D) 10 µM

NC1=NCC2c3ccccc3Cc3ccccc3N12 (centres undefined)
active: Potency ([3]; tumour line A) 12.6 µM
inactive: Potency [1] | Potency [7] | Potency [8] | Potency [2] | activity, negative = cell killing [3, 12] -23.2% | Potency [6]

CN(C)CC/C=C1\c2ccccc2COc2ccccc21
active: Potency ([3]; tumour line A) 14.1 µM
inactive: Potency [1] | Potency [7] | Potency [8] | Potency [2] | Potency [5] | activity, negative = cell killing [3, 12] -27.9% | activity, negative = cell killing [3, 11] -1.82% | Potency [6]

CC(C)(C)c1ccc(C(=O)CCCN2CCC(OC(c3ccccc3)c3ccccc3)CC2)cc1
inactive: Potency [1] | Potency [2] | Potency [5] | activity, negative = cell killing [3, 11] -18.9%
active: Potency ([3]; tumour line A) 2.51 µM | Potency ([3]; tumour line B) 25.1 µM | Potency ([3]; tumour line D) 5.01 µM

CC(N=C(NC#N)Nc1ccncc1)C(C)(C)C (centres undefined)
inactive: Potency [4] | Potency [7] | Potency [8] | Potency [2] | Potency [5] | activity, negative = cell killing [3, 12] -17.7% | activity, negative = cell killing [3, 14] -6.7% | activity, negative = cell killing [3, 11] -1.36% | Potency [6]

CCN(CC)CCCN(c1ccccc1)C1Cc2ccccc2C1
inactive: Potency [1] | Potency [7] | Potency [2] | Potency [5]

C[n+]1cc2c3c(ccc2c2ccc4cc5c(cc4c21)OCO5)OCO3
active: Potency [4] 11.2 µM | Potency [7] 5.01 µM | Potency [8] 3.55 µM | Potency [2] 7.94 µM | Potency [5] 10 µM | Potency ([9]; HiBiT) 1.11 µM | Potency ([9]; Viability) 2.22 µM

CC(C)COCC(CN(Cc1ccccc1)c1ccccc1)N1CCCC1 (centres undefined)
active: Potency [4] 25.1 µM | Potency ([3]; tumour line A) 11.2 µM | Potency ([3]; tumour line D) 11.2 µM
inactive: Potency [2] | activity, negative = cell killing [3, 11] -7.32%

Nc1nc(N)c2nc(-c3ccccc3)c(N)nc2n1
inactive: Potency [1] | Potency [8] | activity, negative = cell killing [3, 11] 0.453% | max response [10] 0.808% and 7.32%
active: Potency [2] 20 µM | Potency ([3]; tumour line A) 12.6 µM | Potency ([3]; tumour line B) 28.2 µM

NC(N)=N/N=C/c1c(Cl)cccc1Cl
inactive: Potency [1] | Potency [7] | Potency [2] | Potency [5] | activity, negative = cell killing [3, 11] 0.325% | Potency [6]
active: Potency ([3]; tumour line A) 15.8 µM

CC(=O)[C@]1(O)Cc2c(O)c3c(c(O)c2[C@@H](O[C@H]2C[C@H](N)[C@H](O)[C@H](C)O2)C1)C(=O)c1ccccc1C3=O
active: Potency [4] 3.16 µM | Potency [7] 0.282 µM | Potency [8] 1.78 µM | Potency [2] 0.794 µM | Potency [5] 0.562 µM | Potency [6] 0.398 µM | Potency ([9]; HiBiT) 0.883 µM

CN1CCN(C2=Nc3ccccc3Oc3ccc(Cl)cc32)CC1
active: Potency ([3]; tumour line A) 12.6 µM
inactive: Potency [1] | Potency [7] | Potency [8] | Potency [2] | Potency [5] | activity, negative = cell killing [3, 13] -15.4% | activity, negative = cell killing ([3]; at 21.2 µM (top of the series), tumour line B) -17.3% | activity, negative = cell killing ([3]; at 21.2 µM (top of the series), tumour line D) -18.3% | Potency [6]

c1cc(CN2CCCCC2)cc(OCCCNc2nc3ccccc3s2)c1
inactive: Potency [1] | Potency [7] | Potency [2] | Potency [5]

COCCCC/C(=N\OCCN)c1ccc(C(F)(F)F)cc1
inactive: Potency [1] | Potency [7] | Potency [2] | Potency [5]

Cc1nc2sccn2c(=O)c1CCN1CCC(=C(c2ccc(F)cc2)c2ccc(F)cc2)CC1
inactive: Potency [1] | Potency [7] | Potency [8] | Potency [2] | Potency [5]

COCC(=O)O[C@]1(CCN(C)CCCc2nc3ccccc3[nH]2)CCc2cc(F)ccc2[C@@H]1C(C)C
inactive: Potency [7] | Potency [2] | Potency [5]
active: Potency [4] 22.4 µM | Potency [6] 10 µM

Fc1ccc(C(c2ccc(F)cc2)N2CCN(C/C=C/c3ccccc3)CC2)cc1
inactive: Potency [1] | Potency [7] | Potency [8] | Potency [2] | Potency [5]

OCCN1CCN(CCCN2c3ccccc3C=Cc3ccccc32)CC1
inactive: Potency [1] | Potency [7] | Potency [2] | Potency [5]

CC1=NS(=O)(=O)c2cc(Cl)ccc2N1
inactive: Potency [1] | Potency [7] | Potency [2] | Potency [5] | activity, negative = cell killing [3, 12] -1.9% | activity, negative = cell killing [3, 14] 2.33% | activity, negative = cell killing ([3]; at 46 µM (top of the series), tumour line A) -21.7% | activity, negative = cell killing [3, 11] 8.3%

OC(CCN1CCCCC1)(c1ccccc1)C1CCCCC1 (centres undefined)
inactive: Potency [1] | Potency [7] | Potency [8] | Potency [2] | Potency [5] | activity, negative = cell killing [3, 12] -11.3% | activity, negative = cell killing [3, 11] -28% | Potency [6]
